Measurements as given in PubChem BioAssay (NCATS).
“And” between values parts separate entries of the source, which are not always exact repeats. Equal entries are not always repeated. Inconclusive results are not listed. The source made the active and inactive calls. Calls follow the shape of the dose curve; as a rule, active = well fitted curve in the direction sought with a large enough effect; inconclusive = small, poorly fitted or top-dose-only effect, or another doubt; inactive = no such curve, though single readings can be large; an effect the other way counts as inactive or inconclusive.

Legend:
[1] = system: CRL-7250; test: Cytotoxic Profiling of Annotated Libraries Using Quantitative High-Throughput Screening (AID 1296008); conditions: Five cell lines viability, CellTiter-Glo ATP luminescence, 48-72 h; max response: hits give low values; also: nearly all actives have a fitted effect of over 60% in size
Method in brief: (§1)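 Cytotoxicity was measured as CellTiter-Glo ATP luminescence, read after 10 min at room temperature. Compound treatment of the cells lasted 48 or 72 hr at 37 degrees Celsius in a qHTS format.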

[2] = system: KB-3-1; test: as above; conditions: Five cell lines viability, CellTiter-Glo ATP luminescence, 48-72 h; max response: hits give low values
Method in brief: as §1

[3] = system: NIH3T3; test: as above; conditions: Five cell lines viability, CellTiter-Glo ATP luminescence, 48-72 h; max response: hits give low values
Method in brief: as §1

[4] = system: MCC-13; test: qHTS assay to identify novel small-molecules to repurpose for Merkel cell carcinoma treatment (AID 1296009); conditions: MCC and control cell lines, CellTiter-Glo viability, 72 h; series mostly up to 46 µM; also: nearly all actives have a fitted effect of over 60% in size
Method in brief: (§2)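 Cell viability measured by CellTiter-Glo following 72 hr compound treatment at 37 degree celsius, with NPC and MIPE libraries tested in 8- and 11-point concentration series.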

[5] = system: MCC-26; test: as above; conditions: MCC and control cell lines, CellTiter-Glo viability, 72 h; series mostly up to 46 µM
Method in brief: as §2

[6] = system: MKL-1; test: as above; conditions: MCC and control cell lines, CellTiter-Glo viability, 72 h; series mostly up to 46 µM
Method in brief: as §2

[7] = system: MKL-2; test: as above; conditions: MCC and control cell lines, CellTiter-Glo viability, 72 h; series mostly up to 46 µM
Method in brief: as §2

[8] = system: UISO; test: as above; conditions: MCC and control cell lines, CellTiter-Glo viability, 72 h; series mostly up to 46 µM
Method in brief: as §2

[9] = system: WaGa; test: as above; conditions: MCC and control cell lines, CellTiter-Glo viability, 72 h; series mostly up to 46 µM
Method in brief: as §2

[10] = system: C33A; test: Primary qHTS to identify gynecologic anti-cancer compounds using libraries of approved drugs and bioactive compounds (AID 1345084); conditions: Gynecologic cancer cell panel viability, ATPlite luminescence, 48 h; series mostly up to 57.5 µM; also: nearly all actives have a fitted effect of over 55% in size
Method in brief: (§3)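 Cells, 1,000 per well, were allowed to settle for 16 h at 37 C before compound addition. Five concentrations were tested for 48 h, and viability was read by ATPlite luminescence after 15 min at room temperature.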

[11] = system: CAOV3; test: as above; conditions: Gynecologic cancer cell panel viability, ATPlite luminescence, 48 h; series mostly up to 57.5 µM
Method in brief: as §3

[12] = system: HaCat; test: Cytotoxic Profiling of Annotated Libraries Using Quantitative High-Throughput Screening (AID 1296008); conditions: Five cell lines viability, CellTiter-Glo ATP luminescence, 48-72 h; max response: hits give low values; also: nearly all actives have a fitted effect of over 60% in size
Method in brief: as §1

[13] = system: NIH3T3; test: qHTS assay to identify novel small-molecules to repurpose for Merkel cell carcinoma treatment (AID 1296009); conditions: MCC and control cell lines, CellTiter-Glo viability, 72 h; at 44.8 µM (top of the series) unless noted; also: nearly all actives have a fitted effect of over 60% in size
Method in brief: as §2

[14] = system: HEK293; test: Cytotoxic Profiling of Annotated Libraries Using Quantitative High-Throughput Screening (AID 1296008); conditions: Five cell lines viability, CellTiter-Glo ATP luminescence, 48-72 h; max response: hits give low values; also: nearly all actives have a fitted effect of over 60% in size
Method in brief: as §1

[15] = system: HACAT; test: qHTS assay to identify novel small-molecules to repurpose for Merkel cell carcinoma treatment (AID 1296009); conditions: MCC and control cell lines, CellTiter-Glo viability, 72 h; at 44.8 µM (top of the series) unless noted; also: nearly all actives have a fitted effect of over 60% in size
Method in brief: as §2

[16] = system: HEK293T; test: as above; conditions: MCC and control cell lines, CellTiter-Glo viability, 72 h; at 44.8 µM (top of the series) unless noted
Method in brief: as §2

[17] = system: CRL-7250; test: as above; conditions: MCC and control cell lines, CellTiter-Glo viability, 72 h; at 44.8 µM (top of the series) unless noted
Method in brief: as §2
% is scaled to controls: 0 for no effect and ±100 for the full control effect; potency is read from the fitted curve at half-maximal effect.

COCCOCCO
inactive: max response [1] -4.64% | max response [2] -8.22% | max response [3] 2.23% | Potency [4] | Potency [5] | Potency [6] | Potency [7] | Potency [8] | Potency [9] | Potency [10] | Potency [11]

O=S(=O)(O)C(F)(F)C(F)(F)C(F)(F)C(F)(F)C(F)(F)C(F)(F)C(F)(F)C(F)(F)F
inactive: max response [1] -8.73% | max response [12] 0.89% | max response [2] -10.5% | outcome [3] | Potency [4] | Potency [5] | Potency [6] | outcome [13] inactive [at 92 µM] | Potency [8] | Potency [10] | Potency [11]

CCN1CCN(C(=O)Cc2ccc(Nc3ncc(F)c(Nc4ccc(C(=O)Nc5ccccc5Cl)cc4)n3)cc2)CC1
active: Potency [1] 26.4 µM and 16.4 µM | Potency [12] 8.2 µM | Potency [2] 1.84 µM | Potency [3] 20.6 µM | Potency [7] 9.35 µM
inactive: Potency [5] | Potency [10]

O=[N+]([O-])c1c2ccccc2cc2ccccc12
inactive: max response [14] -16% | max response [12] 3.41% | max response [2] -16.7% | max response [3] -10.2% | Potency [4] | Potency [5] | Potency [10]
active: Potency [8] 42.8 µM

O=C(O)c1cc(Oc2ccc(C(F)(F)F)cc2Cl)ccc1[N+](=O)[O-]
inactive: max response [1] -0.373% | max response [2] -8.96% | Potency [4] | Potency [6] | Potency [7] | Potency [8] | Potency [9] | Potency [10]

CCO/N=C(\CC)C1=C(O)CC(c2c(C)cc(C)cc2C)CC1=O (configuration not stated)
inactive: max response [12] -8.94% | max response [2] -11.8% | max response [3] -12.4% | Potency [4] | Potency [5] | Potency [6] | Potency [8] | Potency [10]
active: Potency [14] 24.3 µM

O=c1[nH]c2ccc(Cl)cc2c(N[C@@H]2CN3CCC2CC3)c1-c1nc2ccccc2[nH]1
inactive: Potency [10]
active: Potency [1] 2.35 µM and 6.51 µM | Potency [12] 16.6 µM | Potency [2] 3.72 µM | Potency [3] 83.3 nM and 206 nM | Potency [4] 4.18 µM | Potency [6] 0.743 µM | Potency [7] 2.64 µM | Potency [8] 5.9 µM | Potency [9] 1.48 µM

O=C(O)CNC(=O)c1c(O)c2ccccc2n(Cc2ccccc2)c1=O
inactive: outcome [12] | max response [2] 5.38% and 7.42% | max response [3] -11% and 0.668% | outcome [15] | outcome [16] | Potency [4] | Potency [5] | Potency [6] | Potency [7] | Potency [8] | Potency [9] | Potency [10] | Potency [11]

CCCN(CCC)c1c([N+](=O)[O-])cc(S(N)(=O)=O)cc1[N+](=O)[O-]
active: Potency [12] 68.6 µM | Potency [4] 24.3 µM | Potency [6] 24.3 µM | Potency [7] 21.7 µM | Potency [8] 21.7 µM | Potency [10] 35.5 µM
inactive: max response [2] -9.77%

CC1=C(O)C(=O)C=C2C1=CC=C1[C@@]2(C)CC[C@@]2(C)[C@@H]3C[C@](C)(C(=O)O)CC[C@]3(C)CC[C@]12C
active: Potency [12] 2.64 µM | Potency [2] 2.96 µM | Potency [3] 3.32 µM | Potency [4] 4.18 µM | Potency [8] 3.72 µM

Nc1ccc(N=Nc2ccccc2)cc1
inactive: max response [2] -15.1% | Potency [4] | Potency [6]
active: Potency [3] 6.86 µM | Potency [11] 35.5 µM

O=C(C1CC1)N1CC[C@@H](Cn2c(-c3ccc(-c4ccc5occc5c4)cc3)nc3cnccc32)C1
inactive: outcome [17]

CC(C)(C)COc1ccc(-n2cc(C(=O)O)cn2)cc1C#N
inactive: outcome [17]

COc1nn(CSP(=S)(OC)OC)c(=O)s1
active: Potency [6] 24.3 µM | Potency [7] 24.3 µM | Potency [8] 38.6 µM
inactive: outcome [12] | max response [2] -23.4% | max response [3] -0.106% | outcome [15] inactive [at 92 µM] | Potency [10]

c1cc2ccc3cccc4ccc(c1)c2c34
inactive: max response [2] -15.2% | max response [3] -19.4% | Potency [4] | Potency [6] | Potency [7] | Potency [8] | Potency [9] | Potency [10]
